41 compounds from the antibiotic and cytotoxicity screens of Wong et al. (2023) can be followed below.

The whole screen tested about 39,000 compounds, of which about 3,300 (8.5%) were called active. Only a selection was taken, and actives are over-represented in it overall.

The assay has as its system HepG2. Kind of assay: cytotoxicity call (relative viability < 0.9). Particulars: 10 µM.
Consider `C[C@H](CO)N1C[C@H](C)[C@H](CN(C)C(=O)Nc2cccc3ccccc23)Oc2ncc(/C=C/c3ccccc3)cc2C1=O`, for which the cytotoxicity call was “inactive”.
As for `Cn1cnc(-c2cc3nccc(Oc4ccc(NC(=S)NC(=O)Cc5ccccc5)cc4F)c3s2)c1`, the cytotoxicity call is “inactive”.
`Cc1cc(C(=O)Nc2cccc3c2O[C@H](CN(C)S(=O)(=O)c2c(C)noc2C)[C@H](C)CN([C@H](C)CO)C3=O)n(C)n1`: the cytotoxicity call is “inactive”.
With `COc1ccc(S(=O)(=O)N(C)C[C@@H]2Oc3c(NC(=O)C4CC4)cccc3C(=O)N([C@H](C)CO)C[C@H]2C)cc1`, the cytotoxicity call is “inactive”.
With `C[C@H]1CCCCO[C@@H](CN(C)Cc2ccccc2)[C@@H](C)CN([C@@H](C)CO)C(=O)c2cc(NC(=O)Nc3ccc(F)cc3)ccc2O1`, the cytotoxicity call was “active”.
With `C[C@@H]1CN([C@@H](C)CO)C(=O)CCCn2nncc2CO[C@@H]1CN(C)C(=O)Nc1ccc(N2CCCCC2)cc1`, the cytotoxicity call is “inactive”.
As for `O=C(C[C@H]1CC[C@H]2[C@@H](COC[C@@H](O)CN2Cc2cc(F)ccc2F)O1)N[C@@H]1CCN(Cc2ccccc2)C1`, the cytotoxicity call is “inactive”.
The result for `C[C@@H]1CCCCO[C@H](CN(C)C(=O)Nc2ccc(F)cc2)[C@@H](C)CN([C@H](C)CO)C(=O)c2cc(NS(=O)(=O)c3ccc(Cl)cc3)ccc2O1` reads “inactive”.
For `C[C@@H]1CN([C@H](C)CO)C(=O)Cc2cc(NC(=O)CCN3CCOCC3)ccc2O[C@@H]1CN(C)S(=O)(=O)c1ccccc1`, the cytotoxicity call is “inactive”.
For `C[C@@H]1CCCCO[C@@H](CN(C)Cc2ccc(C(F)(F)F)cc2)[C@H](C)CN([C@@H](C)CO)C(=O)c2cc(NC(=O)NC3CCCCC3)ccc2O1`, the cytotoxicity call was “active”.
For `CC(C)NC(=O)Nc1ccc2c(c1)C(=O)N([C@@H](C)CO)C[C@H](C)[C@H](CN(C)C(=O)NC1CCCCC1)O2`, the cytotoxicity call was “inactive”.
Turning to `O=C(C[C@H]1CC[C@@H]2[C@H](COC[C@H](O)CN2C(=O)c2cccnc2)O1)NCc1ccc(-c2ccccc2)cc1`, the cytotoxicity call is “inactive”.
As for `C[C@H]1CCCCO[C@H](CN(C)CC2CC2)[C@@H](C)CN([C@@H](C)CO)C(=O)c2cc(NC(=O)CCC(F)(F)F)ccc2O1`, the cytotoxicity call was “inactive”.
In the case of `C[C@@H]1CCCCO[C@H](CN(C)C(=O)Nc2ccccc2)[C@H](C)CN([C@@H](C)CO)C(=O)c2cc(NS(=O)(=O)c3cccs3)ccc2O1` it was “inactive”.
`C[C@H]1CN([C@@H](C)CO)C(=O)c2cccc(NS(=O)(=O)c3cn(C)cn3)c2O[C@H]1CN(C)Cc1ccc2c(c1)OCO2`: the cytotoxicity call is “inactive”.
In the case of `NC(=O)c1cc(S(=O)(=O)N2CCOCC2)ccc1F` it was “active”.
Regarding `C[C@@H]1CN([C@H](C)CO)C(=O)c2cccc(NC(=O)C3CC3)c2O[C@H]1CN(C)Cc1ccc(Oc2ccccc2)cc1`, the cytotoxicity call was “inactive”.
Consider `CC[C@@](N)(C(=O)O)c1ccccc1`, for which the cytotoxicity call is “inactive”.
The result for `CN1CCN(C(=O)C[C@H]2CC[C@@H]3[C@H](COC[C@@H](O)CN3Cc3ccc4c(c3)OCO4)O2)CC1` reads “inactive”; that for `COc1ccc(NC(=O)Nc2ccc3c(c2)C(=O)N([C@@H](C)CO)C[C@@H](C)[C@@H](CN(C)CC2CCCCC2)OCCCC[C@@H](C)O3)cc1`, “active”; that for `CO[C@H]1CN(C)C(=O)c2cc(NS(C)(=O)=O)ccc2OC[C@H](C)N(C(=O)C2CCCCC2)C[C@@H]1C`, “inactive”.
In the case of `CCS(=O)(=O)N1C[C@]2(CCN(CC2)Cc2cccc(c2)OC)c2c([nH]c3cc(ccc23)OC)[C@@H]1CO` it was “inactive”.
Consider `COc1cccc(S(=O)(=O)Nc2ccc3c(c2)[C@H]2C[C@H](CC(=O)N4CCCCC4)O[C@H](CO)[C@H]2O3)c1`, for which the cytotoxicity call was “inactive”.
The result for `O=C(O)CCC(=O)Nc1ccccn1` reads “inactive”; that for `COc1ccc(S(=O)(=O)N(C)C[C@H]2OCCCC[C@H](C)Oc3ccc(NC(=O)Nc4c(C)noc4C)cc3C(=O)N([C@@H](C)CO)C[C@H]2C)cc1`, “active”.
For `C[C@@H]1CN([C@@H](C)CO)C(=O)c2cc(NC(=O)Nc3ccc4c(c3)OCO4)ccc2O[C@@H]1CN(C)Cc1ccc(-c2ccccc2)cc1`, the cytotoxicity call was “active”.
For the compound `CCS(=O)(=O)Nc1ccc2c(c1)CC(=O)N2`, the cytotoxicity call was “inactive”.
As to `C[C@@H]1CN([C@H](C)CO)S(=O)(=O)c2ccc(C#CC3(O)CCCC3)cc2O[C@@H]1CN(C)C(=O)c1cccnc1`, the cytotoxicity call is “inactive”.
`C[C@H]1CN([C@@H](C)CO)C(=O)Cc2cc(NC(=O)C3CCCCC3)ccc2O[C@H]1CN(C)Cc1ccc(C(=O)Nc2ccccc2N)cc1`: the cytotoxicity call was “inactive”.
For `COc1ccc(S(=O)(=O)Nc2ccc3c(c2)C(=O)N([C@@H](C)CO)C[C@H](C)[C@@H](CN(C)S(=O)(=O)c2ccc(OC)cc2)O3)cc1`, the cytotoxicity call is “inactive”.
Regarding `COc1ccc(NC(=O)Nc2ccc3c(c2)C(=O)N([C@@H](C)CO)C[C@H](C)[C@@H](CN(C)Cc2ccccc2)OCCCC[C@H](C)O3)cc1`, the cytotoxicity call is “inactive”.
The result for `CC1(C)C(=O)C=CC2(C)C1CC(=O)C1(C)C2CCC2(C)C(c3ccoc3)OC(=O)C3OC321` (stereo not given) reads “active”; that for `O=C(NCCCN1CCOCC1)C(=O)NC1CC1`, “inactive”.
Regarding `C[C@@H]1CCCCO[C@@H](CN(C)C(=O)Nc2cccc3ccccc23)[C@@H](C)CN([C@@H](C)CO)C(=O)c2cc(NC(=O)C3CCCCC3)ccc2O1`, the cytotoxicity call is “inactive”.
`NC(=O)N1Cc2nccn2C[C@H](Cn2cncn2)C1`: the cytotoxicity call was “inactive”.
For `NC(=S)c1ccc(-n2cncn2)nc1`, the cytotoxicity call was “inactive”.
`COC(=O)C[C@](O)(CCCC(C)(C)O)C(=O)O[C@@H]1C(OC)=C[C@]23CCCN2CCc2cc4c(cc2[C@H]13)OCO4`: the cytotoxicity call was “active”.
In the case of `C[C@H]1CN([C@@H](C)CO)C(=O)c2cc(NS(=O)(=O)c3cn(C)cn3)ccc2O[C@H]1CN(C)S(=O)(=O)c1ccccc1` it was “inactive”.
With `C[C@H](CO)N1C[C@H](C)[C@H](CN(C)Cc2ccc(Oc3ccccc3)cc2)Oc2ccc(NC(=O)C3CCCCC3)cc2CC1=O`, the cytotoxicity call is “active”.
For the compound `C[C@@H]1CN([C@@H](C)CO)C(=O)Cc2cc(NC(=O)CCC(F)(F)F)ccc2O[C@H]1CN(C)Cc1ccc(-c2ccccc2)cc1`, the cytotoxicity call was “inactive”.
Take `C[C@@H]1CN([C@H](C)CO)C(=O)c2cc(NS(=O)(=O)c3cn(C)cn3)ccc2O[C@@H]1CN(C)Cc1ccccc1`: the cytotoxicity call is “inactive”.
